Bioassay records deposited in PubChem by Buhrlage Lab, Dana-Farber Cancer Institute and Novartis Institutes for BioMedical Research (Cambridge, Mass).
USP30 block = human USP30 deubiquitinase inhibition | Q70CQ3 | purified USP30, Ub-rhodamine cleavage fluorescence | inhibition, % at 25 µM | 47,000 tested, 5.3% active | AID 1645860
USP17 inh = human USP17-like deubiquitinase inhibition; AID 1645855; 47,000 tested, 6.5% active; inhibition, % at 50 µM; A8MUK1; purified USP17, Ub-rhodamine cleavage fluorescence, 3 h
USP28 inh = human USP28 deubiquitinase inhibition. Q96RU2. purified USP28, Ub-rhodamine cleavage fluorescence, 30 min. inhibition, % at 25 µM. 47,000 tested, 3% active. AID 1645857
Target sequence (Q96RU2 whole entry, looked up): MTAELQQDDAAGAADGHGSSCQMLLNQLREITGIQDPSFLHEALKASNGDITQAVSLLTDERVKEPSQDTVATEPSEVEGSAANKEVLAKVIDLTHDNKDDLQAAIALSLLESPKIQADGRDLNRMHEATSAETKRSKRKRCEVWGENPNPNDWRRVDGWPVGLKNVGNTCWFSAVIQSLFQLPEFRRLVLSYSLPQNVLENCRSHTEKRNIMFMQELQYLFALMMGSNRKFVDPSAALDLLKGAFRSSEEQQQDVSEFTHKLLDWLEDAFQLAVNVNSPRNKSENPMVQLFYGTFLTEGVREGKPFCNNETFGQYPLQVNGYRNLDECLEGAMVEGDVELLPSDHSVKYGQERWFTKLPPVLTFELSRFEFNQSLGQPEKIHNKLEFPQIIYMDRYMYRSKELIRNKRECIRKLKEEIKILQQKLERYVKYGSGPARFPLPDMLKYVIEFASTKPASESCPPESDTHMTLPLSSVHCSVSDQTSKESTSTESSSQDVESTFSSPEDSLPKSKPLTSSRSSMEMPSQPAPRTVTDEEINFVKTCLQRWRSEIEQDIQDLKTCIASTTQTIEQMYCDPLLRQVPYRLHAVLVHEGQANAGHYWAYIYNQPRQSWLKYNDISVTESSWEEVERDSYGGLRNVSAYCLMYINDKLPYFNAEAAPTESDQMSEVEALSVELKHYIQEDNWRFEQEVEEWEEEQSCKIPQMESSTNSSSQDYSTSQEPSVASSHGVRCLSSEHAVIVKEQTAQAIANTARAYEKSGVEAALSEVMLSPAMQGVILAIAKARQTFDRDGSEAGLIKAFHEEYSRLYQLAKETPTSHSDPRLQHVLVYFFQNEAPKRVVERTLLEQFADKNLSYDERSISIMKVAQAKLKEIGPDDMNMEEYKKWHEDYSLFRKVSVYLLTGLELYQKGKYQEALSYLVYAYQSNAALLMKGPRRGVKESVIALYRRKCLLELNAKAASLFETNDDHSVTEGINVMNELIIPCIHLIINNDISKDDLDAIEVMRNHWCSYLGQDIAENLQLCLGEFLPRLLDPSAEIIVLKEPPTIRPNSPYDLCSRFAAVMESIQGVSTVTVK
Numbers stand for hits; 0 = inactive; - = not tested or not shown. Shown are actives, neighbours in structure and some others; about 11% of the full set was active somewhere. Rule as the data show it: active = inhibition above about 30%; inactive = the rest.

SMILES | USP30 block | USP17 inh | USP28 inh
CC(NCC(=O)Nc1cc(S(=O)(=O)N2CCCCCC2)ccc1Cl)c1ccccc1 (stereo unspecified) | 43 | 0 | 0
O=c1[nH]c(=O)n(CCc2ccccc2)c2c1CN(Cc1ccco1)CN2 | 0 | 0 | 0
CC1=CC(=O)CC(C)(C)C1(O)/C=C/C(C)=C\C(=O)O (stereo unspecified) | 0 | 0 | 0
Cc1cccc(NC(=O)CSCC(=O)Nc2cccc3ccccc23)c1 | 0 | 0 | 0
CCc1ccccc1OCC(=O)N(C)Cc1cc(=O)[nH]c2ccccc12 | 0 | 0 | 0
Cc1c(C(=O)Nc2ccc(Cl)cc2)nnn1-c1ccc(F)cc1 | 0 | 0 | 0
COc1cccc(CNC(=O)CCCCCn2c(=O)[nH]c3ccccc3c2=O)c1 | 41.2 | 0 | 0
CCc1ccccc1N1CC(c2nnc(NC(C)=O)s2)CC1=O (stereo unspecified) | 0 | 0 | 0
COc1ccccc1-c1cc2c(=O)n(Cc3nc(-c4ccc(F)cc4)no3)ccn2n1 | 0 | 0 | 0
Nc1cc2nc3ccccc3oc-2cc1=O | 0 | 45 | 0
COCCN1C(=O)c2ccccc2C(C(=O)Nc2ccccc2OC)C12CCCCC2 (stereo unspecified) | 0 | 0 | 0
Cc1c(C(=O)N2CCCCC2)cnn1-c1ncccc1-c1nc(C2CC2)no1 | 0 | 0 | 0
COc1ccc(Cl)c(NC(=O)C2CC(=O)Nc3cc(C)nn32)c1 (stereo unspecified) | 0 | 0 | 0
Cc1ccc(NC(=O)c2ccc(N3C(=O)C(C)CS3(=O)=O)cc2Cl)cc1C (stereo unspecified) | 0 | 0 | 39
Cc1cccc(OCCCSc2nc3ccc(C)cc3[nH]2)c1 | 0 | 0 | 0
Cc1ccc2nc(CNc3cccc(Cl)c3)cc(=O)n2c1 | 0 | 30 | 0
O=C(c1cc(-c2ccccc2F)no1)N1CCOCC1 | 0 | 0 | 0
Cc1cc(C)c2sc(N(CCCn3ccnc3)C(=O)Cc3ccccc3)nc2c1 | 92 | - | 40
CCOC(=O)N1CCN(c2ncc(Cn3cccn3)s2)CC1 | 0 | 0 | 0
O=C1N[C@@H]2CN(C(=O)NC3CCOCC3)CC[C@H]2CO1 | 0 | 0 | 0
Cc1ccc(NC(=O)Cn2c(=O)n(CCCCC(=O)NCc3ccco3)c(=O)c3ccccc32)cc1C | 0 | 0 | 0
O=C(CNc1nc(Nc2ccccc2)nc(Nc2ccccc2)n1)Nc1ccccc1F | 0 | 44 | 0
COCCN(Cc1cc2cc(C)ccc2[nH]c1=O)S(=O)(=O)c1ccc(Cl)cc1 | 0 | 33 | 0
O=C(Nc1cccc(-c2noc(C3CCC3)n2)c1)C1CC(=O)N(c2ccccc2)C1 (stereo unspecified) | 0 | 60 | 0
Cc1[nH]c(-c2nnc(C3CCC3)o2)c(C)c1S(=O)(=O)N1CCN(C)CC1 | 0 | 0 | 0
SMILES | USP30 block | USP17 inh | USP28 inh
O=C(Cn1c(=O)n(CC2CCC(C(=O)NCCc3ccccc3)CC2)c(=O)c2ccccc21)NCc1ccco1 (stereo unspecified) | 0 | 0 | 0
Cc1ccc(Cl)c(-n2nnc(C(=O)Nc3ccccc3F)c2C)c1 | 0 | 0 | 0
COc1ccc(NC(=O)Cn2c(=O)n(CCCC(=O)NC3CCN(Cc4ccccc4)CC3)c(=O)c3ccccc32)cc1Cl | 0 | 0 | 0
Cc1ccc(NC(=O)CC2C(=O)Nc3nc(-c4ccccc4)nn32)cc1 (stereo unspecified) | 0 | 45 | 0
Cn1c(CN2CCOCC2)nnc1SCc1ccc(F)cc1 | 0 | 0 | 0
CN1Cc2ccccc2CN2CCN(S(=O)(=O)c3cccc(C#N)c3)CC2C1 (stereo unspecified) | 0 | 0 | 0
O=S(=O)(NCc1ccc(Cl)cc1)Oc1ccccc1O | 0 | 0 | 0
COc1cc2c(cc1NC(=O)COC(=O)c1nccnc1N)oc1ccccc12 | 0 | 0 | 0
Cc1ccc(CNC(=O)C2CC(=O)N(c3cccc(-c4noc(C5CCC5)n4)c3)C2)cc1 (stereo unspecified) | 0 | 0 | 0
Cc1ccc(NC(=O)Cn2c(=O)n(CC(=O)NCCc3ccccc3)c(=O)c3sccc32)cc1C | 47 | 0 | 0
O=C(c1ccc(S(=O)(=O)N2CCOCC2)cc1)N1CCN(C23CC4CC(CC(C4)C2)C3)CC1 | 0 | 0 | 0
COc1cccc(NC(=O)Nc2nc3c(s2)CN(Cc2ccccc2)C3=O)c1 | 0 | 0 | 0
CCOc1ccc(C(=O)Cn2c(=O)n(Cc3ccccc3)c(=O)c3cc(Cl)ccc32)cc1Cl | 0 | 0 | 0
COC(=O)c1ccc2c(=O)n(CCCCCC(=O)NCCc3ccc(S(N)(=O)=O)cc3)c(=O)[nH]c2c1 | 88.4 | 0 | 85.6
COc1ccc(/C=C/c2ccc(=O)n(Cc3ccccc3)n2)cc1 | 0 | 0 | 0
Cc1ccc(C(=O)Nc2nc3n(n2)C(c2ccccc2)CC(=O)N3)cc1 (stereo unspecified) | 0 | 70.8 | 0
Cc1ccc(C(=O)N2CC[C@@H]3[C@H](C2)CN3C(=O)c2ccccc2)cc1 | 30 | 0 | 0
CCOc1ccc(NS(=O)(=O)c2ccc(NC(=O)c3ccccc3C(=O)O)cc2)cc1 | 0 | 0 | 0
CC(=O)N1CC2(CCN(C(=O)CN(C)C(=O)c3ccco3)CC2)Nc2ccccc21 | 0 | 0 | 0
O=C(NCc1ccc2c(c1)OCO2)c1ccc2ncsc2c1 | 0 | 0 | 0
COc1ccc(CNc2nn3c(-c4ccncc4)cnc3s2)cc1 | 86 | 34 | 70
